{
  "source": "PubChem BioAssay AID1626",
  "about": "(SRMLSC, 2009)",
  "note": "About 2,000 (0.91%) of roughly 220,000 compounds were called active. Inconclusive results (about 2%) are left out. Not all results are given here. Measured potencies and affinities stand elsewhere. Unmarked numbers belong to inactive results. Cut-off read from the data, not from the text of the source: inconclusive = inhibition above about 80% without an active follow-up result; inactive = below that; test concentration not stated here.",
  "data": [
    {"experiment": "M. tuberculosis H37Rv growth inhibitors, H37Rv strain (AID 1626);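 note: bacteria incubated seven days before Alamar blue readout; 0% = bacteria only wells and 100% = bacteria with antibiotic wells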", "conditions": "active compounds read high, concentration not given here", "units": {"inhibition": "%"}, "values": [
      {"compound": "CCCOC(=O)c1c(NC(=O)CCCn2nc([N+](=O)[O-])cc2C)sc(C(=O)OC)c1C", "inhibition": -6.65},
      {"compound": "CCOP(=O)(OCC)C(Nc1cc(Cl)cc(Cl)c1)c1cccc(O)c1", "note": "(stereo not drawn)", "inhibition": 1.6},
      {"compound": "CCO[C@@H]1OC(C(=O)Nc2ccccc2)=C[C@H](c2ccc(C(F)(F)F)cc2)[C@H]1CCCO", "inhibition": 3.16},
      {"compound": "Cc1occc1-c1nnc(SCC(=O)c2c(N)n(Cc3ccccc3)c(=O)n(C)c2=O)n1C", "inhibition": 4.82},
      {"compound": "CCCC(=O)Nc1ccc(C(=O)NN=C(C2CC2)C2CC2)cc1", "inhibition": -2.7},
      {"compound": "CCCSc1nnc(CSc2nc3nc(C)cc(C)n3n2)o1", "inhibition": -11.4},
      {"compound": "CCCCSc1nnc(CSc2nc3nc(C)cc(C)n3n2)o1", "inhibition": 8.33},
      {"compound": "Cc1cc2nc(N)sc2cc1[N+](=O)[O-]", "inhibition": -4.98},
      {"compound": "COc1ccc(/C=C/c2nc(-c3ccccc3O)n(-c3ccccc3)n2)cc1", "inhibition": -4.12},
      {"compound": "Oc1ccc(/C=C/c2nc(-c3ccccc3O)n(-c3ccccc3)n2)cc1", "inhibition": 21.6},
      {"compound": "O=C(Nc1ccc(Nc2ccncc2)cc1)c1ccc(Nc2ccnc3ccc([N+](=O)[O-])cc23)cc1", "inhibition": -3.41},
      {"compound": "O=C(Nc1ccc(Nc2ccncc2)cc1)c1ccc([N+](=O)[O-])cc1", "inhibition": -0.61},
      {"compound": "COc1ccc(-c2nc(-c3ccccc3)nc(N3CCN(C)CC3)c2C#N)cc1", "inhibition": 9.82},
      {"compound": "N#Cc1c(-c2ccccc2)nc(-c2ccccc2)nc1N1CCOCC1", "inhibition": -9.91},
      {"compound": "COc1ccc(-c2nc(-c3ccccn3)nc(N3CCN(C)CC3)c2C#N)cc1", "inhibition": 1.76},
      {"compound": "COc1ccc(-c2nc(-c3cccc(C)c3)nc(N3CCN(C)CC3)c2C#N)cc1", "inhibition": 6.59},
      {"compound": "CN1CCN(c2nc(-c3ccccc3)nc(-c3ccccc3)c2C#N)CC1", "inhibition": 20.2},
      {"compound": "COc1cccc(-c2nc(N3CCN(C)CC3)c3ccccc3n2)c1O", "inhibition": 10.5},
      {"compound": "O=C(COC(=O)c1ccco1)Nc1ccccc1", "inhibition": -8.55},
      {"compound": "CC(=O)c1sc(=S)n(-c2ccccc2)c1C", "inhibition": 7.39},
      {"compound": "O=C(Cn1cnc2c(cnn2-c2ccc(F)cc2)c1=O)N1CCN(c2ccccc2F)CC1", "inhibition": 3.88},
      {"compound": "O=S(=O)(c1ccc(-c2csc(-c3cccnc3)n2)cc1)N1CCOCC1", "inhibition": 3.97},
      {"compound": "NC(=O)NC(=O)COC(=O)c1ccccc1OCc1ccc(F)cc1", "inhibition": 4.1},
      {"compound": "CN(C)S(=O)(=O)c1cc(NC(=O)CN2CCCc3ccccc32)ccc1Cl", "inhibition": -10.6},
      {"compound": "O=C(CN1CCN(S(=O)(=O)c2ccc(Cl)cc2)CC1)Nc1ccc(F)cc1F", "inhibition": 6.43},
      {"compound": "O=C(Cc1nnc(NC(=O)Nc2ccc(Cl)cc2)s1)NCc1ccccc1", "inhibition": -0.51},
      {"compound": "CC(=O)OCC(=O)Nc1ccc(Br)c(C)c1", "inhibition": 21.6},
      {"compound": "Cc1cccc(NC(=O)CCN2C(=O)C3C4C=CC(C4)C3C2=O)c1", "note": "(stereo not drawn)", "inhibition": 3.17},
      {"compound": "CCOCC(=O)Nc1ccc(C)c(Cl)c1", "inhibition": 76.9},
      {"compound": "O=C(CSc1ncn[nH]1)Nc1ccc(OCc2ccccc2)cc1", "inhibition": 47.3},
      {"compound": "O=C(CCN1C(=O)C2C3C=CC(C3)C2C1=O)Nc1ccc2c(c1)OCO2", "note": "(stereo not drawn)", "inhibition": -1.34},
      {"compound": "Cc1nc(SCC(=O)Nc2ccccn2)n[nH]1", "inhibition": -3.41},
      {"compound": "CCOC(=O)C(=O)Nc1ccc(OCc2ccccc2)cc1", "inhibition": 12.6},
      {"compound": "CCOc1ccc(NC(=O)Cc2ccccc2)cc1", "inhibition": 5.27},
      {"compound": "O=C(CSc1ncccn1)Nc1ccc2c(c1)CCC2", "inhibition": 76},
      {"compound": "CCOC(=O)c1sc(=S)n(C)c1NC(=O)c1ccc(C(C)(C)C)cc1", "inhibition": 79.7},
      {"compound": "Oc1ccc(-c2nc3ccccc3s2)cc1", "inhibition": 59.6},
      {"compound": "CCCOc1ccc(C(CC(=O)O)NC(=O)c2ccc3c(c2)OCO3)cc1", "note": "(stereo not drawn)", "inhibition": 3.69},
      {"compound": "COc1ccc(-c2ocnc2C(=O)N2CCN(C(c3ccccc3)c3ccccc3)CC2)cc1", "inhibition": -4.16},
      {"compound": "O=C(NNC(=O)C1CCCO1)c1ccccc1Cl", "note": "(stereo not drawn)", "inhibition": -7.82},
      {"compound": "CCN(CC)S(=O)(=O)c1ccc(-c2nnc(SCC(=O)N3c4ccccc4CC3C)n2CC)cc1", "note": "(stereo not drawn)", "inhibition": 5},
      {"compound": "CCC(CC)c1nnc(NC(=O)CCCN2C(=O)c3ccccc3C2=O)s1", "inhibition": -6.94},
      {"compound": "O=C(CN1CCN(c2ccccc2)CC1)Nc1ccc(OCc2ccccc2)cc1", "inhibition": -8.11},
      {"compound": "O=C(CN1CCCC1)Nc1ccc(OCc2ccccc2)cc1", "inhibition": -0.61},
      {"compound": "COc1ccc(CNC(=O)C2Cc3ccccc3CN2C(=O)c2ccco2)cc1", "note": "(stereo not drawn)", "inhibition": -0.615},
      {"compound": "COCCNC(=O)c1ccc(CS(=O)(=O)c2ccc(C)cc2)o1", "inhibition": -5.24},
      {"compound": "COC(=O)c1ccc2nc(NC(=O)CN3C(=O)CCC3=O)sc2c1", "inhibition": -25.1},
      {"compound": "Cc1ccc(C(=O)NCCSC(C)(C)C)cc1", "inhibition": 2.64},
      {"compound": "Cc1ccc(SCCNC(=O)c2ccc(C)c([N+](=O)[O-])c2)cc1", "inhibition": -5.78},
      {"compound": "Cc1ccc2c(c1)-c1[nH]c(=S)ncc1CS2", "inhibition": 3.39},
      {"compound": "COc1ccc(-c2cc(C(F)(F)F)nc(SCC(=O)NCc3cccs3)n2)cc1OC", "inhibition": 0.43},
      {"compound": "Cc1cc(OCC(=O)N(Cc2ccco2)C2CCS(=O)(=O)C2)ccc1Cl", "note": "(stereo not drawn)", "inhibition": -8.25},
      {"compound": "O=C(COC(=O)/C=C/c1ccc(F)cc1)NCc1ccco1", "inhibition": -4.03},
      {"compound": "O=C(CCCn1cc([N+](=O)[O-])cn1)NC1CCCCCC1", "inhibition": 5.99},
      {"compound": "CS(=O)(=O)c1cccc(C(=O)NCc2ccc(F)cc2)c1", "inhibition": 9.82},
      {"compound": "Cc1ccc(-c2cc(C(F)F)n3ncc(C(=O)Nc4c(C)nn(Cc5c(Cl)cccc5Cl)c4C)c3n2)cc1", "inhibition": 57.7},
      {"compound": "Cc1nn(Cc2c(Cl)cccc2Cl)c(C)c1NC(=O)c1cnn2c(C(F)F)cc(-c3ccccc3)nc12", "inhibition": 49.7},
      {"compound": "COc1ccccc1NC(=O)CSC1=NCCN1", "inhibition": -6.91},
      {"compound": "C=CCN1CN(S(=O)(=O)c2cccs2)c2nc3ccccc3nc21", "inhibition": -3.39},
      {"compound": "Cc1ccccc1OCCCCCn1ccnc1", "inhibition": 5.71},
      {"compound": "Clc1ccccc1OCCCCn1ccnc1", "inhibition": 2.53},
      {"compound": "Cc1ccc(C)c(OCCCCCn2ccnc2)c1", "inhibition": -10.5},
      {"compound": "Cc1cccc(C(C)(C)C)c1OCCn1ccnc1", "inhibition": -11}
    ]}
  ]
}
